The source of these data is PMC8384837, “Expanding the binding specificity for RNA recognition by a PUF domain”.

PUM1 PUF domain R4-PHG, sequence (Q14671 828-1176 N971P/Q975G): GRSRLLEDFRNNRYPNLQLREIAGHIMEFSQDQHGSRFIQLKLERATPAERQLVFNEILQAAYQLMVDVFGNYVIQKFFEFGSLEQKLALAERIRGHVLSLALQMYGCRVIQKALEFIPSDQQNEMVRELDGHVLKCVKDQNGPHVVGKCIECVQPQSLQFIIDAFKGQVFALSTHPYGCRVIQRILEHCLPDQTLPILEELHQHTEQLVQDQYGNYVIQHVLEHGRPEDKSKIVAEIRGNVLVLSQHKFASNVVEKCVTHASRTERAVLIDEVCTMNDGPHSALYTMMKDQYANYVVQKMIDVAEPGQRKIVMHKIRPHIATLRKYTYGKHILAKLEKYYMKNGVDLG

In the experiment the target is PUM1 PUF domain R4-PHG (Homo sapiens, UniProt Q14671 828-1176, N971P;Q975G). Nature of the experiment: yeast three-hybrid, YBZ-1, SC-Leu-His + 0.5 mM 3-AT, 4 days. To be noted: tags: N-Gal4 AD-HA kept; label: inside an RPR1-promoter hybrid RNA with tandem MS2 sites; ssRNA. Put shortly:
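Pumilio-1 PUF domain libraries, randomized (NNK) at the three base-contacting residues of each repeat, were co-expressed with matching RNA elements from a centromeric plasmid in strain YBZ-1 (LexA–MS2 coat fusion, HIS3 reporter). Transformants were plated on SC-Leu (input) and SC-Leu-His + 0.5 mM 3-AT (selection) for four days, and repeat regions were PCR-amplified and Illumina-sequenced. The interaction score is the log2 change in variant frequency from input to selection, with pseudocount 1 where absent.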
As for “GGCUAGAACUAGUGGAUCCCCCGGCGCCCGGCGGCUCGAGCCCGGGUAAGUGUACAUAGUCUGCAUGCCGCCGGGCGCCAUGCCUGCAGGUCGACUCUAGAAAACAUG”, the binding signal was 4.15 log2 enrichment (interaction score).

Consider “GGCUAGAACUAGUGGAUCCCCCGGCGCCCGGCGGCUCGAGCCCGGGUAAGUGUAAAUAGUCUGCAUGCCGCCGGGCGCCAUGCCUGCAGGUCGACUCUAGAAAACAUG”, for which the binding signal was 4.7 log2 enrichment (interaction score). Consider “GGCUAGAACUAGUGGAUCCCCCGGCGCCCGGCGGCUCGAGCCCGGGUAAGUGUAUAUAGUCUGCAUGCCGCCGGGCGCCAUGCCUGCAGGUCGACUCUAGAAAACAUG”, for which the binding signal was 4.99 log2 enrichment (interaction score).
